Laboratory results as given in PubChem BioAssay (NCI).
About 83,000 compounds went through this panel and 20% of them were active in at least one assay; those are over-represented in the sample as a whole.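 Cells were grown in 96-well plates and exposed to the test compound at a single concentration for 48 hours; results are reported as percent growth, with values below 10 considered active.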 The source made the active and inactive calls.

System: SNB-75 CNS
Assay: NCI-60 one-dose screen, 48 h (100 = growth as untreated, 0 = no growth, -100 = all killed)
Conditions: 10 µM unless noted
Description: Growth inhibition of the SNB-75 human tumor cell line is measured as a screen for anti-cancer activity. Cells are grown in 96 well plates and exposed to the test compound for 48 hours. Compounds are tested at a single concentration, which is 10^-5 M for most compounds. The reported endpoint is percent growth (GI% or GIPRCNT), where numbers from 0 - 100% represent growth inhibition, and numbers from -100% - 0 represent cell death. For example, a value of 40 represents 60% growth inhibition. A value of 0 means no net growth occurred over the course of the experiment. A value of -40 indicates 40% of cells at the beginning of the experiment died by the end of the experiment. A value of -100 means all cells are dead at the end of the experiment.
NCI-60 Human Tumor Cell Lines Screen was performed using the standard one-dose NCI protocol, which is described in more detail at https://dtp.cancer.gov/discovery_development/nci-60/default.htm.
Compounds with GIPRCNT values below 10 were considered active. Activity score was based on GIPRCNT using the following formula: […]
Score is 0 for GIPRCNT values of 100 or above, 50 for GIPRCNT values of 0, and 100 for GIPRCNT values of -100.

SMILES	growth
C[C@]12CC[C@H]3[C@@H](C[C@@H]4N=C(c5ccc(O)cc5)S[C@@]45C[C@H](O)CC[C@]35C)[C@@H]1CC[C@@H]2O	26.4% (inactive)
CC[CH2][Pb]([CH2]CC)([CH2]CC)[O]C(=O)C(F)(F)F	-99.9% (active)
CO[C@@H]([CH2][Hg][S]C#N)[C@@H]([CH2][Hg][S]C#N)OC	84.5% (inactive)
CC(=O)O[C@H]1C[C@H](O[C@H]2[C@@H](O)C[C@H](O[C@H]3[C@@H](O)C[C@H](O[C@H]4CC[C@@]5(C)C(CCC6C5C[C@@H](O)[C@]5(C)[C@@H](C7=CC(=O)OC7)CC[C@]65O)C4)O[C@@H]3C)O[C@@H]2C)O[C@H](C)[C@H]1O[C@@H]1O[C@H](CO)[C@@H](O)[C@H](O)[C@H]1O (stereo not given in full)	-66.1% (active)
COc1ccc(/C=C(/C(=O)N2CCCC2)c2cc(OC)c(OC)c(OC)c2)cc1N	-12.2% (active)
ClCCN(CCCl)c1nc(Cl)c(C2CC(c3ccccc3)=NN2c2ccccc2)s1 (stereo not given)	78.9% (inactive)
CCCCN(CCCC)CC(O)c1ccccc1 (stereo not given)	91.5% (inactive)
OC1CCCCC1N1CCC(c2ccccc2)CC1 (stereo not given)	86% (inactive)
CCC[CH2][Sn]([CH2]CCC)([CH2]CCC)[O]C(=O)c1ccc(Cl)cc1Cl	-93.2% (active)
O=C(O)C1(Br)CC12c1ccccc1-c1ccccc12 (stereo not given)	104% (inactive)
C[CH2][Pb]([CH2]C)([CH2]C)[O]C(=O)COc1ccccc1	4.45% (active)
COc1ccc(/C=C\c2cc(OC)c(OC)c(OC)c2)cc1N/C=C\C(=O)c1c[nH]c2ccccc12	19.1% (inactive)
CCC(C)/C=C(C)/C=C/C(=O)c1c(O)c(-c2ccc(O)cc2)c[nH]c1=O (stereo not given)	51.5% (inactive)
COc1ccc(C2SCC(=O)Nc3c2c(C)nn3-c2nc3ccc(C)cc3s2)cc1O (stereo not given)	32.6% (inactive)
CCOC(=O)Nc1cc(Cl)c([N+](=O)[O-])c(NC(=O)OCC)n1	97.3% (inactive)
CC(C)CCC[C@@H](C)[C@H]1CC[C@H]2[C@@H]3CC=C4C[C@@H](OC(=O)Cc5ccc(N(CCCl)CCCl)cc5)CC[C@]4(C)[C@H]3CC[C@]12C	103% (inactive)
O=C(O)c1[nH]c(=O)[nH]c(=O)c1F	99% (inactive)
CC(=O)C1CCC2C3CC=C4CC(OC(=O)Cc5ccc(N(CCCl)CCCl)cc5)CCC4(C)C3CCC12C (stereo not given)	93.7% (inactive)
O=C1NC(=S)NC(=O)C1=Cc1ccccc1	85.7% (inactive)
O=C1c2ccccc2C(=O)N1[N+](=O)[O-]	103% (inactive)

SMILES	growth
CC1(C)N=C(N)N=C(N)N1c1cccc(C(=O)Nc2cccc(S(=O)(=O)F)c2)c1	80.2% (inactive)
CC(C)(O)/C=C/C(=O)[C@](C)(O)[C@H]1[C@H](O)C[C@@]2(C)[C@@H]3CC=C4[C@@H](C=C(O)C(=O)C4(C)C)[C@]3(C)C(=O)C[C@]12C	-86.6% (active)
Cc1cc(NC(=O)CCc2ccc(N3C(N)=NC(N)=NC3(C)C)cc2)ccc1S(=O)(=O)F	52.5% (inactive)
CCC1CN1P(=O)(OCCOC)N1CC1CC (stereo not given)	92.9% (inactive)
Fc1ccc(C2=NN(c3ccccc3)C(c3sc(N(CCCl)CCCl)nc3Cl)C2)cc1 (stereo not given)	68.7% (inactive)
CC(=O)[O][Hg][c]1nc2c(c(=O)n(C)c(=O)n2C)n1C	77.8% (inactive)
CC1([N+](=O)[O-])COP(=O)(Nc2ccc(F)cc2)OC1 (stereo not given)	95.6% (inactive)
CC1(C)N=C(N)N=C(N)N1c1ccc(CCCCc2ccc(S(=O)(=O)F)cc2)c(Cl)c1	63.2% (inactive)
CC(N)Cc1ccc(O)cc1 (stereo not given)	107% (inactive)
CCN(CC)c1ccc(C=C2C(=O)NC(=S)NC2=O)cc1	75.8% (inactive)
NS(=O)(=O)c1nc[nH]c1[N+](=O)[O-]	92.1% (inactive)
CN1C(=O)NC(=O)C(N=Nc2ccc(Cl)cc2)C1=O (stereo not given)	126% (inactive)
NC(Cc1ccc2c(c1)OCO2)c1ccc2c(c1)OCO2 (stereo not given)	75.4% (inactive)
C=CC(=O)NC(O)C(Cl)(Cl)Cl (stereo not given)	100% (inactive)
CC1CC=CCC12C(=O)NC(=S)NC2=O (stereo not given)	81.4% (inactive)
O=C(NCc1ccc([N+](=O)[O-])cc1)Nc1ccc(S(=O)(=O)F)cc1	86.2% (inactive)
CCOc1cc(C=C(C#N)C#N)cc(Br)c1O	83.5% (inactive)
CC(/C=N/N=C(N)N)=N/N=C(N)N	71.5% (inactive)
N#CC1=C(N)Oc2cc3c(cc2C1c1cccs1)OCO3 (stereo not given)	-14.9% (active)
COc1cc(C2=NN(c3ccccc3)C(c3sc(N(CCCl)CCCl)nc3Cl)C2)cc(OC)c1OC (stereo not given)	69.2% (inactive)
